Several values for one entry are separate records, joined by “and”; a condition that tells them apart may be missing. Identical values can stand only once. Screen size: about 5,500 compounds; about 2,000 (36%) were called active. Roughly 18% stayed inconclusive and do not appear here. Cut-off read from the data, not from the text of the source: active = normalized growth mostly below about 0.91 (no sharp cut-off); inconclusive = no clear call, values can overlap the other calls; inactive = mostly above about 0.92. This is one part of the list.
Test: chemical genetic growth profiling, strain panel (AID 1159580);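 note: tested at 20 µM; growth read once vehicle control cultures reached saturation at 30 °C; 1 = growth at the plate median or of vehicle wells; lower values mean less growth of the strain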
Conditions: S. cerevisiae deletion strains, growth OD

Measured: normalized growth

O=C(O)c1cc(=O)c2ccccc2[nH]1
inactive: locus YAL013W, strain DEP1, stronger effect = lower value 0.991 and 1.01 | locus YAL021C, strain ccr4, stronger effect = lower value 0.96 | locus YAL026C, strain drs2, stronger effect = lower value 0.986 | locus YAL030W, strain snc1, stronger effect = lower value 0.987 | locus YAL040C, strain CLN3, stronger effect = lower value 0.998 | locus YBL061C, strain skt5, stronger effect = lower value 0.972 | locus YBR009C, strain hhf1, stronger effect = lower value 0.979 | locus YBR021W, strain FUR4, stronger effect = lower value 1.02 | locus YBR023C, strain chs3, stronger effect = lower value 0.98 | locus YBR171W, strain sec66, stronger effect = lower value 0.975 | locus YBR229C, strain ROT2, stronger effect = lower value 0.96 | locus YBR231C, strain swc5, stronger effect = lower value 0.998 | locus YBR279W, strain paf1, stronger effect = lower value 0.992 | locus YCL011C, strain gbp2, stronger effect = lower value 0.986 | locus YCL016C, strain dcc1, stronger effect = lower value 0.981 | locus YCL029C, strain bik1, stronger effect = lower value 0.989 | locus YCL061C, strain MRC1 (second series), stronger effect = lower value 0.992 | locus YCL061C, strain MRC1, stronger effect = lower value 0.983 | locus YCL069W, strain vba3, stronger effect = lower value 0.993 | locus YCR088W, strain abp1, stronger effect = lower value 0.987 | locus YDL005C, strain med2, stronger effect = lower value 0.975 | locus YDL035C, strain GPR1, stronger effect = lower value 0.998 | locus YDL040C, strain nat1, stronger effect = lower value 0.988 | locus YDL074C, strain BRE1, stronger effect = lower value 0.986 | locus YDL101C, strain DUN1, stronger effect = lower value 0.964 | locus YDL134C, strain PPH21, stronger effect = lower value 0.972 | locus YDL185W, strain tfp1, stronger effect = lower value 0.979 | locus YDL192W, strain arf1, stronger effect = lower value 0.991 | locus YDR001C, strain nth1, stronger effect = lower value 0.991 | locus YDR069C, strain doa4, stronger effect = lower value 0.97 | locus YDR101C, strain arx1, stronger effect = lower value 0.993 | locus YDR137W, strain rgp1, stronger effect = lower value 1.02 | locus YDR150W, strain NUM1, stronger effect = lower value 0.975 and 1.01 | locus YDR159W, strain sac3, stronger effect = lower value 0.962 | locus YDR162C, strain NBP2, stronger effect = lower value 0.99 | locus YDR195W, strain ref2 0.968 | locus YDR297W, strain sur2, stronger effect = lower value 0.985 | locus YDR318W, strain mcm21, stronger effect = lower value 0.99 | locus YDR334W, strain swr1, stronger effect = lower value 0.984 | locus YDR335W, strain msn5, stronger effect = lower value 0.99 | locus YDR363W, strain ESC2, stronger effect = lower value 0.981 | locus YDR388W, stronger effect = lower value 0.997 | locus YDR392W, strain spt3, stronger effect = lower value 0.963 | locus YDR502C, strain sam2, stronger effect = lower value 0.995 | locus YEL003W, strain gim4, stronger effect = lower value 0.988 | locus YEL037C, strain rad23, stronger effect = lower value 0.99 | locus YEL061C, strain CIN8 (second series), stronger effect = lower value 0.993 | locus YEL061C, strain CIN8, stronger effect = lower value 0.992 | locus YER002W, strain NOP16, stronger effect = lower value 0.98 | locus YER015W, strain faa2, stronger effect = lower value 0.984 | locus YER016W, strain bim1, stronger effect = lower value 0.987 | locus YER110C, stronger effect = lower value 0.978 | locus YER111C, strain swi4, stronger effect = lower value 0.983 | locus YER155C, strain BEM2 (second series), stronger effect = lower value 0.981 | locus YER155C, strain BEM2, stronger effect = lower value 0.997 | locus YER167W, strain BCK2, stronger effect = lower value 1 | locus YFR010W, strain ubp6, stronger effect = lower value 0.977 | locus YGL078C, strain dbp3, stronger effect = lower value 0.987 | locus YGL086W, strain mad1, stronger effect = lower value 0.998 | locus YGL167C, strain pmr1, stronger effect = lower value 0.973 | locus YGL173C, strain kem1, stronger effect = lower value 0.986 | locus YGL227W, strain vid30, stronger effect = lower value 0.984 | locus YGL240W, strain doc1, stronger effect = lower value 0.987 | locus YGL248W, strain PDE1, stronger effect = lower value 0.977 | locus YGL253W, strain hxk2, stronger effect = lower value 0.988 | locus YGR078C, strain PAC10, stronger effect = lower value 0.999 and 0.983 | locus YGR135W, strain pre9, stronger effect = lower value 0.988 | locus YGR229C, strain SMI1, stronger effect = lower value 1 | locus YGR252W, strain gcn5, stronger effect = lower value 0.992 | locus YHR013C, strain ard1, stronger effect = lower value 0.958 | locus YHR027C, strain rpn1, stronger effect = lower value 1 | locus YHR030C, strain SLT2, stronger effect = lower value 0.991 and 0.972 | locus YHR079C, strain IRE1 (second series), stronger effect = lower value 0.989 | locus YHR079C, strain IRE1, stronger effect = lower value 0.985 | locus YHR094C, strain hxt1, stronger effect = lower value 0.996 | locus YHR129C, strain ARP1, stronger effect = lower value 0.995 | locus YHR142W, strain chs7, stronger effect = lower value 0.99 | locus YHR200W, strain rpn10, stronger effect = lower value 0.987 | locus YIL066C, strain RNR3, stronger effect = lower value 0.973 | locus YIL073C, strain SPO22, stronger effect = lower value 0.95 | locus YIL125W, strain kgd1, stronger effect = lower value 0.987 | locus YIR030C, strain dcg1, stronger effect = lower value 0.983 | locus YJL092W, strain hpr5, stronger effect = lower value 0.987 | locus YJL095W, strain BCK1 (second series), stronger effect = lower value 0.973 | locus YJL095W, strain BCK1, stronger effect = lower value 1.04 and 0.987 | locus YJL115W, strain asf1, stronger effect = lower value 0.992 | locus YJL129C, strain trk1, stronger effect = lower value 0.973 | locus YJL134W, strain LCB3, stronger effect = lower value 0.982 | locus YJL154C, strain vps35, stronger effect = lower value 0.98 | locus YJL164C, strain tpk1, stronger effect = lower value 1.01 | locus YJL166W, strain qcr8, stronger effect = lower value 0.998 | locus YJL168C, strain set2, stronger effect = lower value 0.996 | locus YJL187C, strain SWE1 (second series), stronger effect = lower value 0.967 | locus YJL187C, strain SWE1, stronger effect = lower value 0.987 | locus YJR043C, strain POL32, stronger effect = lower value 1 | locus YJR066W, strain TOR1, stronger effect = lower value 0.88
